The text below walks through data of PubChem BioAssay (NCI).

What all share (assay): NCI-60 one-dose screen, 48 h (100 = growth as untreated, 0 = no growth, -100 = all killed)
Common to all, as to settings: 10 µM unless noted

Experiment [1] deals with NCI-H23 lung.
The test system of experiment [2] is NCI-H226 lung.
In experiment [3] the test system is NCI-H322M lung.
The test system of experiment [4] is NCI-H460 lung.
The test system of experiment [5] is HOP-92 NSCLC.
The subject of experiment [6] is NCI-H522 lung.
Experiment [7] deals with A549/ATCC NSCLC.
Experiment [8] relates to 786-0 renal.
For experiment [9], the system named is COLO 205 colon.
Experiment [10] has as its system DU-145 prostate.
For experiment [11], the system named is K-562 leukemia.
Experiment [12] relates to MALME-3M melanoma.
Experiment [13] deals with MDA-MB-231 breast.
The subject of experiment [14] is RXF 393 renal.
Experiment [15] relates to SF-268 CNS.
Experiment [16] deals with SF-295 CNS.
Experiment [17] has as its system SF-539 CNS.
The test system of experiment [18] is UACC-257 melanoma.
The test system of experiment [19] is M14 melanoma.

The structures appear in SMILES notation. Compounds without any hit were thinned out: in the full panel of roughly 83,000, 20% have a hit.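 Treatment: one concentration, 48 hours, 96-well format. Scoring: percent growth, with anything below 10 considered active.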 A number with no mark means an inactive call. Calls of active or inactive are those of the source.

In the case of `CS(=O)(=O)CCNCc1ccc(-c2ccc3ncnc(Nc4ccc(OCc5cccc(F)c5)c(Cl)c4)c3c2)o1`, the growth in [1] was 25.9%; in experiment [2], 54.7%; in experiment [3], 13.8%; in experiment [4], -58% (active); in [5], -1.7% (active); in [6], -44.5% (active). Further, the growth in experiment [7] is -39.4% (active); in experiment [8], -63.7% (active); in experiment [9] it was -27.2% (active); in experiment [10], 12%; in experiment [11], -22.7% (active); in experiment [12], -80.3% (active). Also, the growth in experiment [13] was -62.8% (active); in [14], -73.9% (active); in [15], 8.76% (active); in experiment [16] it was -7.05% (active); in experiment [17], -91% (active); in [18], -94.1% (active). Moreover, the growth in [19] is -64.5% (active).

`COc1cc(OC)c(C(=O)/C=C/c2cc3c(cc2OCc2ccccc2)OC(C)(C)CC3)cc1CC=C(C)C`: the growth in experiment [1] is 48.2%; in experiment [2], 43.2%; in [3] it was 79.6%; in experiment [4] it was 78.6%; in [5], -21.7% (active); in experiment [6] it was 65.2%. The growth in experiment [7] was 32.9%; in [8] it was 79.9%; in [9], 84.7%; in experiment [10], 51.9%; in experiment [12], 77.8%; in experiment [13], 52.4%. The growth in experiment [15] is 49.1%; in experiment [16], 66.9%; in experiment [17] it was 79.4%; in experiment [19] it was 68.2%.

With `O=C(COc1ccc(/C=C2\Cc3ccc(Cl)cc3C2=O)cc1)Nc1nccs1`, the growth in [1] is 88.9%; in experiment [2], 98.4%; in [3] it was 118%; in experiment [4], 95.2%; in [5], 77.5%; in experiment [6], -7.85% (active). For the same compound, the growth was 83.7% in experiment [7]; 95.8% in [8]; 124% in experiment [9]; 118% in experiment [10]; 121% in experiment [11]; 126% in experiment [12]. For the same compound, the growth is 92.2% in experiment [13]; 98.2% in experiment [14]; 114% in experiment [15]; 113% in [16]; 96.8% in experiment [17]; 98.5% in [18]. Further, the growth in [19] was 103%.

For the compound `CC1(O)CCC2CC3OC3(C)CCC3OC3(C)C(O)CC1C2(C)C` (configuration not stated), the growth is 96% in experiment [1]; 115% in [2]; 115% in experiment [3]; 120% in experiment [4]; -15.9% (active) in [5]; 97.6% in experiment [6]. For the same compound, the growth in experiment [7] is 92.8%; in experiment [8], 104%; in experiment [9], 109%; in experiment [10] it was 105%; in experiment [11], 119%; in experiment [12] it was 113%. Further, the growth is 122% in [13]; 113% in experiment [15]; 52% in [16]; 116% in experiment [17]; 114% in [19].

Regarding `CNC(=O)c1ccc(Nc2ncc(C(F)(F)F)c(NCc3nccnc3N(C)S(C)(=O)=O)n2)cc1`, the growth in experiment [1] is -16.8% (active); in experiment [2] it was 2.77% (active); in [3], 1.99% (active); in [4], 0.647% (active); in [5], -13.6% (active); in [6], -25.2% (active). Besides, the growth in experiment [7] is -14.4% (active); in experiment [8], 8.71% (active); in experiment [9], -66.2% (active); in experiment [10], 7.63% (active); in experiment [11], 10.6%; in experiment [12] it was -1.87% (active). The growth is 3.13% (active) in experiment [13]; -51.1% (active) in experiment [14]; 2.86% (active) in [15]; 5.63% (active) in [16]; -42.7% (active) in experiment [17]; -21.5% (active) in [18]. Also, in experiment [19], the growth was 8.04% (active).

On to `O=c1nc2c(-c3nc4ccccc4s3)n[nH]n2c2sc3c(c12)CCCC3`, for which the growth was 98.2% in [1]; 90.1% in experiment [2]; 107% in experiment [3]; 102% in [4]; 90.7% in experiment [5]; 99.9% in experiment [6]. The growth in [7] is 96.1%; in experiment [8], 102%; in experiment [9], 106%; in experiment [10] it was 104%; in [11], 92.3%; in experiment [12] it was 104%. Further, the growth in experiment [13] was 93.7%; in [15] it was 97.6%; in [16] it was 89.8%; in [17], 105%; in [19], 98.8%.

As to `COc1ccc2c(CCCCC(c3ccccc3)c3ccccc3)c3[n+](cc2c1OC)CCc1cc2c(cc1-3)OCO2`, the growth in [1] was -66.5% (active); in experiment [2], -55% (active); in experiment [3] it was 11.1%; in experiment [4], -83% (active); in experiment [5] it was -72.7% (active); in experiment [6] it was -57.5% (active). Moreover, the growth is -22.5% (active) in experiment [7]; -75.8% (active) in experiment [8]; -77.3% (active) in [9]; -80% (active) in experiment [10]; -7.74% (active) in experiment [11]; -80.9% (active) in [12]. For the same compound, the growth was -75.1% (active) in [13]; -60.7% (active) in [15]; -84.2% (active) in [16]; -64.5% (active) in experiment [17]; -76.1% (active) in experiment [19].

Turning to `COC(=O)C1CCc2sc3ncnc(Nc4cn[nH]c4C(=O)Nc4ccc(CN5CCN(C)CC5)cc4)c3c21` (configuration not stated), the growth is -9.63% (active) in experiment [1]; 14.9% in experiment [2]; 8.74% (active) in experiment [3]; -59% (active) in experiment [4]; -29.2% (active) in [5]; -1.37% (active) in experiment [6]. Moreover, the growth is 4.85% (active) in experiment [7]; -4.45% (active) in experiment [8]; -70.8% (active) in [9]; -44.6% (active) in [10]; -24% (active) in [11]; -72.3% (active) in experiment [12]. Moreover, the growth in experiment [13] was -0.275% (active); in experiment [14] it was -78.9% (active); in experiment [15], -1.56% (active); in experiment [16], 26.4%; in experiment [17], -77.3% (active); in [19], -0.905% (active).
